Measured values: PubChem BioAssay AID588343 (Broad Institute, 2011)
In all, about 1,200 compounds went through this assay and about 650 (54%) were called active. Not shown: some 5% with an inconclusive outcome.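 How the source made its calls: active means signal-lowering curve whose fitted half-maximal concentration is at or below ten times the top valid dose tested; inconclusive means flat curve with 30 to 70% inhibition, or poor fit; inactive means signal increase, flat within 30%, or potency beyond limit.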 The set was probably picked from earlier hits. These entries were drawn from the full list. Entries with a potency or affinity are not part of this list.

test: inhibitors of LMP1-driven NF-kB reporter, dose response, cell-based, HEK293, luciferase, cherry-pick (AID 588343); details: HEK293 LMP1 TES2 NF-kB luciferase reporter, 16 h; series mostly up to 35 µM; activity change, negative = inhibition: at the top concentration;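 further: 0% = median of neutral control wells and -100% = MG132 positive control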

Activity change, negative = inhibition, inactive:
COc1ccc(CN2C(=O)c3cccnc3C2Nc2cc(Cl)ccc2OC)cc1 (centres undefined) 7.84%, O=C(COC(=O)c1cc2ccccc2cc1O)NCc1ccccc1 2.44%, COc1ccc(-c2nc(C)ncc2-c2ccccc2)c(O)c1 14%, Cc1ccc(NC(=O)NNS(=O)(=O)c2ccc(Br)cc2)cc1 -5.64%, O=C(Nc1ccccn1)NC1CCCCC1 25.1%, CC1CN(c2cc(=O)n(-c3ccccc3)c(=O)[nH]2)CC(C)O1 (centres undefined) 9.32%, Cc1ccc(-n2nc(C(=O)NCc3ccc(C)o3)c3c4ccccc4n(C)c3c2=O)cc1 1.78%, Nc1nc(N)nc(-c2cc(Cl)ccc2Cl)n1 1.16%, COc1ccccc1NC(=O)Cn1nnc(-c2ccccc2NS(=O)(=O)c2ccccc2)n1 13.3%, CC1CCCN(C(=O)COC(=O)c2n[nH]c3ccccc23)C1 (centres undefined) -9.33%, COc1ccc(S(=O)(=O)NCC(c2cccnc2)N2CCN(c3ccc(F)cc3)CC2)cc1C (centres undefined) -9.56%, COc1ccc(-c2[nH]ncc2/C=N\NS(=O)(=O)c2ccc(Cl)cc2)cc1 -21.3%, CC1(C)CC(=O)C(CC2=C(O)CC(C)(C)CC2=O)=C(O)C1 -2.16%, COc1ccccc1OCc1ccc(C(=O)c2ccccc2)cc1 12.8%, CSc1ccccc1OCc1cc(C(=O)N2CCC[C@H]2C(N)=O)no1 -1.13%, Cc1ccc(C(=O)NCC(=O)N(C)Cc2cccc(F)c2)s1 -9.68%, CCCC(=O)C1=C(O)C(C(=O)OC)C(C)(C)CC1=Nc1ccncc1 (centres undefined) 19.9%, CSc1ccccc1NC(=O)CN1CCCCC1C (centres undefined) 13.4%, CCSc1nnc(NC(=O)CCn2c(=O)oc3ccccc32)s1 4.22%, O=C(CN1C(=O)c2ccccc2C1=O)NNC1=NS(=O)(=O)c2ccccc21 -3.6%, CCOc1cc(C(=O)OC(C)C(=O)Nc2ncc(Cl)cc2Cl)ccc1OCC(=O)N1CCOCC1 (centres undefined) 8.92%, Cc1onc(-c2c(Cl)cccc2Cl)c1C(=O)N[C@@H]1C(=O)N2[C@@H]1SC(C)(C)[C@@H]2C(=O)O -8.5%, COc1ccccc1N1CCN(CCCNC(=O)C2CCCN(c3ncnc4c3nc3n4CCCCC3)C2)CC1 (centres undefined) 0.249%, C=CCN1CCN(C(CC(C)C)c2nnnn2CCOC)CC1 (centres undefined) -11.1%, Cn1c(CC(=O)Nc2ccc(F)cc2)nnc1SCC(=O)Nc1nncs1 10.7%, O=C(Cn1nc(C(F)(F)F)c2c1CCC2)NC1CCCCC1 -2.62%, O=C(CCCN1C(=O)[C@H]2CC=CC[C@H]2C1=O)NCc1nc(-c2ccc(Cl)cc2)no1 -18.8%, O=C(O)CCc1nc(-c2ccc(Cl)cc2)no1 4.11%, Cc1ccccc1NC(=O)CN1C(=O)S/C(=C\c2cccn2-c2cccc(C(=O)O)c2)C1=O -6.82%, COc1ccc(NC(=O)CCS(=O)(=O)c2ccc3c(c2)CCN3C(C)=O)cc1 -5.97%, COc1ccc(N2C(=O)C(=O)/C(=C(/O)c3ccc(C)cc3)C2c2cccnc2)cc1 (centres undefined) 15.4%, COC(=O)c1ccc(COc2ccccc2/C=C/C(=O)c2ccc(OCC(=O)O)cc2)cc1 28.1%, CC(=O)Nc1ccc(OCCCNC(=O)c2c(-c3ccccc3)noc2C)cc1 -11.5%, Cc1ccc(C)c(S(=O)(=O)N2CCN(CC(=O)N3CCc4ccccc4C3)CC2)c1 -3.25%, CCc1c(C)nc2cc(-c3ccc(OC)c(OC)c3)nn2c1NCC1CC1 -3.66%, NC(=O)C1(Nc2ccc([N+](=O)[O-])cc2)CCCC1 34.6%, CCCCCC(=O)N1CCN(c2ccc(C(C)=O)cc2F)CC1 -3.82%, O=C(C1CCCCC1)N1CCN(c2ncccn2)CC1 3.25%, CCN(CC)Cc1cc(Nc2ccnc3cc(Cl)ccc23)ccc1O 101%, O=C1CCC(C(=O)N2CCCCCC2)CN1CCc1ccc(Cl)cc1 (centres undefined) 16.5%, COc1ccc(OC)c2[nH]c(=O)c(CCNC(=O)c3ccc(S(=O)(=O)N(C)C)cc3)cc12 -1.61%, O=C(c1sc2cc([N+](=O)[O-])ccc2c1Cl)N1CCOCC1 -5.85%, COc1ccc(-c2cn3nc4c(nc3n2)CCCC4)cc1 16.5%, CC(C)(C)c1cc(C(=O)NNC(=O)Nc2cccc(Cl)c2)n(Cc2ccccc2)n1 -29.9%, O=C(CCC(=O)NNC(=O)Nc1cccc(Cl)c1)NCc1ccccc1 5.6%, O=C(O)c1cccc(NC(=O)c2cn(-c3ccccc3)nc2-c2ccc(F)cc2)c1 -4.64%, COc1cccc(CC(=O)NNC(=O)c2ccc3c(c2)OCO3)c1 28.4%, CC(CN1CCCCC1)OC(=O)c1ccc2c(c1)OCO2 (centres undefined) 11.2%, COC(=O)C1=C(C)N(CCCC(=O)O)C(=O)NC1c1cccc(Cl)c1Cl (centres undefined) 10.5%, CCc1nnc(NC(=O)c2ccc(S(=O)(=O)N3CCOCC3)cc2)s1 0.338%, Cn1cc(SCC(=O)NCC2CCCO2)c2ccccc21 (centres undefined) 2.79%, COc1ccc(CN(C(=O)c2nsc(Cl)c2Cl)C(C(=O)NC2CCCC2)c2ccc(C)cc2)cc1 (centres undefined) -2.71%, CN(Cc1ccc(F)cc1)C(=O)CN1CCN(S(=O)(=O)c2ccc3c(c2)OCCCO3)CC1 -8.59%, Cc1c(C=O)c2ccccn2c1C(=O)c1ccccc1Cl -10.8%, COc1cc(/C=N/NC(=O)c2cccc(S(=O)(=O)N3CCOCC3)c2)cc(OC)c1O 0.063%, Cc1ccc(S(=O)(=O)N2CCCCC2)cc1NC(=O)CNc1ccccc1N1CCCC1=O 20%, CC(=O)c1ccccc1OCC(=O)Nc1cccc(S(=O)(=O)N2CCCC2)c1 27.2%, Cc1ccc(-c2nnn(CC(=O)N(Cc3ccco3)C(C(=O)NC(C)(C)C)c3ccncc3)n2)o1 (centres undefined) 0.887%, CCOC(=O)Cc1csc(N/N=C\c2ccc(N(C)C)cc2)n1 -10.4%, COc1ccc(/C=N/NC(=O)COc2ccccc2-c2ccccc2)cc1 -5.95%, COc1ccccc1C(=O)NC(=O)CSc1nnc(N)s1 3.08%, Cc1ccc(N(Cc2cc3ccccc3[nH]c2=O)C(=O)c2ccco2)c(C)c1 7.13%, COc1ccc(N2CCN(CCNC(=O)CCCn3c(=O)[nH]c4cc(Cl)ccc4c3=O)CC2)cc1 5.67%, Cc1ccc(CN2C(=O)CCC2C(=O)NCCCN2CCC(C)CC2)cc1 (centres undefined) -7.63%, COc1ccc(-c2nc(CS(=O)CC(=O)NCc3ccc(Cl)cc3)c(C)o2)cc1 (centres undefined) 12.4%, CC1CC(C)CN(S(=O)(=O)c2ccc(NC(=O)CCN3C(=O)C4CC=CCC4C3=O)cc2)C1 (centres undefined) -5.72%, CC1(C)CN(Cc2ccccc2)C(=O)[C@H]1CC(=O)Nc1ccccc1 -7.78%, CC(C)(C)c1nc2c(s1)CCc1onc(-c3ccc(Br)cc3)c1-2 -1.55%, O=C(O)c1ccc(C=NNC(=O)c2cccc3ccccc23)cc1 -11.7%, CS(=O)(=O)Nc1ccc(C2=NN(S(C)(=O)=O)C(c3ccccc3)C2)cc1 (centres undefined) 8.63%, CC(=O)NC(CCS(C)(=O)=O)C(=O)Nc1ccc(Cl)c(Cl)c1 (centres undefined) -1.94%, Cc1cc(C)c(OCCn2ccnc2)c(C)c1 26.1%, COCCn1c(SCCN2CCOCC2)nc2c1c(=O)[nH]c(=O)n2C 2.32%, CN1CCN(C(=O)C2=C[C@@H](C(C)(C)C)C[C@@H](OCc3ccc(CO)cc3)O2)CC1 7.97%, COC(=O)[C@H](C)[C@H]1C[C@]1(C)[C@H](NC(=O)OCc1ccccc1)c1ccccc1 -3.31%, Cc1nc(C)n(C(C)CNC(=O)c2ccco2)n1 (centres undefined) 10%, O=C1CCCN2N=C(SCC(=O)Nc3ccc(Br)cc3)SC2=N1 16.1%, CSc1nc(C)cc(C)c1C#N -9.57%, CC(=O)c1ccc(-n2nnnc2SCC(=O)N2CCc3ccccc3C2)cc1 -15.1%, CCSc1nnc(NC(=O)CSc2nnc(-c3c[nH]c4ccccc34)n2CC)s1 37.4%, COc1ccc(C(=O)CN(CCC(=O)O)S(=O)(=O)c2ccc([N+](=O)[O-])cc2)cc1 -5.91%, Cc1cccc(S(=O)(=O)N2CCCc3ccccc32)c1 -11.4%, COc1ccc(S(=O)(=O)N2CCN(CC(=O)Nc3cc(OC)cc(OC)c3)CC2)cc1 16.4%, COc1cc(C(c2sc3nc(C)nn3c2O)N2CCc3ccccc3C2)cc(OC)c1OC (centres undefined) -5.62%, O=C(OCc1ccccc1F)c1cc2ccccc2cc1O 17.9%, Nc1cc(=O)[nH]c(SCCSc2cc(Cl)ccc2Cl)n1 -26.3%, OCCN(CCO)CC(O)COCCC12CC3CC(CC(C3)C1)C2 (centres undefined) 22.3%, CN=C1S/C(=C\c2ccc(O)c(Br)c2)C(=O)N1C 5%, CC(=O)OCC(=O)[C@@]1(O)CC[C@H]2[C@@H]3CCC4=CC(=O)CC[C@]4(C)[C@H]3[C@@H](O)C[C@@]21C -18.4%, Cc1cccc(-n2c(O)c(C=Nc3c(C)n(C)n(-c4ccccc4)c3=O)c3ccccc3c2=O)n1 5.7%, O=c1c(O)c(-c2ccc(O)c(O)c2)oc2cc(O)cc(O)c12 17.5%, CN(Cc1ccccc1)c1nc(N)c([N+](=O)[O-])c(NCc2ccccc2)n1 26.4%, COc1ccccc1C(=O)Nc1c[nH]c(=O)[nH]c1=O -8.44%, COc1ccc(N2Cc3cccc(C(=O)NC(C)CCc4ccco4)c3C2=O)cc1 (centres undefined) 2.7%, COc1ccc(N2C(=O)C(Cl)=C(NCc3ccccc3)C2=O)cc1 0.637%, Cc1cc(=O)[nH]c(=S)[nH]1 -0.637%, C=CC[N+](C)(C)C/C(Cl)=C(\Cl)c1ccccc1 -4.54%, O=c1cc(C2CCCCC2)[nH]c(=O)[nH]1 -3.35%, CC(C)NC(=O)N(C)C[C@H]1Oc2c(NC(=O)Nc3ccc4c(c3)OCO4)cccc2C(=O)N([C@H](C)CO)C[C@@H]1C 15.6%, Cc1ccc(S(=O)(=O)N2CCN(C(=O)COC(=O)COc3ccc(Cl)cc3)CC2)c(C)c1 10.8%, COc1cc2cc(C(=O)N3CCN(c4ccccc4OC)CC3)[nH]c2cc1OC 13.6%, CCC(C)N1C(=O)CCC1C(=O)N1CCN(c2ccc(F)cc2)CC1 (centres undefined) 2%, O=C1c2cccc3c(O)ccc(c23)C(=O)N1c1ccc(Cl)cc1 -19.5%, O=C(CC(c1ccc(F)cc1)c1ccco1)N1CCOCC1 (centres undefined) 14.7%
